This is a sample that favours compounds with a hit; in the whole collection about 15% have one here.
Sm TGR block – S. mansoni TGR enzyme inhibition | purified TGR, DTNB reduction, TNB absorbance 405 nm | Potency, µM (series often up to 114 µM), hits mostly inhibitors | actives 3% (n = 360,000) | Q962Y6; further: nearly all actives have a fitted effect of over 60% in size
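TGR 20 nM + NADPH 100 uM (dispensed conc.), cpd preinc 15 min RT; start with NADPH (500 uM addition) then DTNB (15 mM addition). Kinetic TNB absorbance, 405 nm filter. Four-parameter Hill fit across titration.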
HCMV inh – inhibitors of human cytomegalovirus; HFF cells, HCMV-luciferase reporter, 72 h; stronger effect = lower value; actives 4.5% (n = 410,000); activity change, negative = inhibition, % at 57.5 µM; in the data active means activity change below about -60%; inconclusive means no clear call, values can overlap the other calls; inactive means above about -39%
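Compounds were evaluated in HFFs infected with an HCMV luciferase reporter virus (MOI 1 PFU/cell). Luciferase in lysates collected 72 h post infection served as the replication measure.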
Pf growth 96h – P. falciparum growth inhibition at 96 hour, primary screen for plastid delayed-death inhibitors; P. falciparum luciferase reporter growth, 96 h; actives 6.9% (n = 320,000); AID 504834; Potency, µM (doses to about 28.7 µM), usual class: inhibitors
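P. falciparum expressing integrated firefly luciferase grown in erythrocytes (2% hematocrit, 0.05% parasitemia final) with compounds for 96 hours at 37 C, 5% CO2. Growth inhibition read as loss of luminescence after adding luciferase detection reagent.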
HCV inh – inhibitors of hepatitis C virus infection. Huh7.5.1 HCVcc-Cre infection, luciferase reporter, 44 h. actives 3.4% (n = 340,000). Potency, µM (doses to about 41.8 µM), actives largely listed as inhibitors
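After 44 h co-culture of compound, cells and HCVcc-Cre (~0.5 moi), substrate is added for 15 min at room temperature and luciferase measured over 15 sec. Cells were seeded at 1,000/well and pre-cultured 4 h.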
SARS PLP yeast – SARS-CoV PLP inhibition in yeast; Potency, µM (top dose mostly 32.9 µM), most hits filed as activators; S. cerevisiae expressing SARS-CoV PLpro, growth rescue; AID 485353; actives 0.19% (n = 330,000); calls by dose curve; further: nearly all actives have a fitted effect of over 55% in size
Pf growth 48h – P. falciparum growth inhibition at 48 hours (one generation). P. falciparum luciferase growth in erythrocytes, 48 h. Potency, µM (titrated, usually from 28.7 µM), hits mostly inhibitors. actives 5.9% (n = 310,000). AID 504832
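Compounds are pin-transferred into medium, infected erythrocytes (2% hematocrit, 0.1% parasitemia final) are added, and plates sit one parasite generation at 37 C in 5% CO2. Detection reagent is then added and luminescence measured.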
Hits are given with their value; - = inactive; ? = inconclusive; . = no result shown; + = active, no number; ! = not active in a repeat; [ ] = another dose, or the depositor's remark. Unless noted, the call rests on the fitted dose curve; in most records, active means well fitted curve in the direction sought with a large enough effect; inconclusive means small, poorly fitted or top-dose-only effect, or another doubt; inactive means no such curve, though single readings can be large; an effect the other way counts as inactive or inconclusive.

SMILES	Sm TGR block	HCMV inh	Pf growth 96h	HCV inh	SARS PLP yeast	Pf growth 48h
Cc1nn(C)cc1S(=O)(=O)NCc1ccccc1Cl	-	-	?	-	-	-
COc1cccc(C(=O)Oc2c(Br)cc(Br)cc2/C=N/NC(=O)c2cc(C)[nH]n2)c1	-	-96.8	-	?	-	?
Cc1ccc(C)c(OCCn2cc(C(=O)O)c3ccccc32)c1	-	-	-	-	-	-
CCc1nc2c(OCCn3cccc3)cccn2c1N(C)C(=O)c1ccc(OC)cc1	.	-	.	.	.	.
Cc1cc(C)cc(NS(=O)(=O)c2csc(C(N)=O)c2)c1	-	-	?	-	-	-[0.00184 µM]
CC[C@@]12C(=O)N(c3ccc(OC)cc3)C(=O)N1[C@H](c1cccc(C)c1)[C@@H]1C(=O)N(Cc3ccccc3)C(=O)[C@@H]12	-	.	13µM	-	-	?
CCN(CC)S(=O)(=O)c1ccc(N2CCOCC2)c(NC(=S)NC(=O)c2ccco2)c1	-	-	1.5µM	?	-	2.6µM
COc1ccc(C[C@H]2CN3C(=NC[C@@H]3C(C)C)N2C[C@H](C)NC(=O)c2ccc(C)c(Br)c2)cc1	-	-	2.9µM	-	-	?
O=C(C1=C[C@@H]2[C@H]3C(=O)N(c4ccc(Cl)cc4)C(=O)[C@H]3[C@@H](C(=O)c3ccc(Cl)cc3)N2C=C1)c1ccccc1	14µM	-	?	-	-	-
COc1ccc(OC)c2c1sc(=NC(=O)C(C)(C)C)n2C	-	-	-	10µM	-	.
COc1ccc(NC(=S)N2CCN(C/C=C/c3ccccc3)CC2)cc1	-	-64.6	-	?	-	-
CCN(CC)S(=O)(=O)c1ccc(N2CCOCC2)c(NC(=O)C23CC4CC(CC(Cl)(C4)C2)C3)c1	-	-	3.7µM	?	-	8.3µM
Cc1ccc(C(=O)NCc2ccco2)cc1	-	-	-	-	-	-
Cc1ncn(-c2ccccc2)c1-c1ccccc1	-	-	-	?	-	?
COC(=O)Nc1ccc(S(=O)(=O)N2c3ccccc3CCC2C)cc1 (stereo not given)	-	-	-	-	-	15µM
O=C(O)C1=C[C@@H](c2ccc(Br)cc2)C[C@@H](OCCCCO)O1	.	-	.	-	.	.
COC(=O)[C@]1(C)N[C@H](CN(C)C(=O)Nc2ccc(C)cc2)[C@@H]2C(=O)N(C)C(=O)[C@@H]21	.	-	.	1µM	-	.
Cc1ccc(C)c(S(=O)(=O)NCC(=O)NCc2ccco2)c1	-	-	?	-	-	-
Cc1ccc(O)c(-c2cc(-c3ccccc3[N+](=O)[O-])[nH]n2)c1	-	-	-	-	-	?
CCC(C)NC(=O)CSc1c2c(nc3cc(Cl)ccc13)CCCC2 (stereo not given)	-	-	.	.	.	.
Cc1ccc(N2C(=O)N3[C@H](c4cccc(C)c4)[C@@H]4C(=O)N(Cc5ccccc5)C(=O)[C@@H]4[C@]3(C)C2=O)cc1	-	-	-	-	-	?
Cc1ccc(OCc2nnc(SCC(=O)c3ccccc3)n2-c2ccccc2)cc1	-	-	-	?	-	13µM
Cc1ccccc1CCNC(=O)c1ccc(Cl)c(S(=O)(=O)N2CC(C)OC(C)C2)c1 (stereo not given)	-	-88	13µM	7.9µM	-	13µM
Cc1ccc([C@@H]2C[C@H]3[C@@H](CN2S(=O)(=O)c2ccc(Cl)cc2)C(=O)C[C@@H](c2ccccc2F)N3S(=O)(=O)c2ccc(C)cc2)cc1	.	-	.	.	.	.
Cc1cc2c(cc(C(=O)NCc3cccnc3)n2Cc2ccc(Cl)cc2)o1	?	-	10µM	.	-	?
SMILES	Sm TGR block	HCMV inh	Pf growth 96h	HCV inh	SARS PLP yeast	Pf growth 48h
COC(=O)CNC(c1ccccc1)c1cc(C)ccc1NC(=O)CNC(=O)OCc1ccccc1 (stereo not given)	-	-	.	-	-	13.1µM
COc1ccc(OC)c(NC(=O)c2nc(S(=O)(=O)Cc3ccccc3)ncc2Cl)c1	3.2µM	-99	-	?	-	-
Cc1ccc(S(=O)(=O)c2nc(-c3ccccc3Br)oc2N(C)C)cc1	.	-	.	?	.	.
COC(=O)C(CCCCNC(=O)OCc1ccccc1)NC(=O)CN (stereo not given)	79.4µM	-	?	-	-	-
Cc1ccc(NC(=O)CNC(=O)OCc2ccccc2)cc1C	0.112µM	-	-	-	-	-
O=C(Nc1ccccc1C(=O)N1CCOCC1)c1cccnc1	-	-	.	-	-	-
CCCN(C(=O)Cn1nc(Cc2ccncc2)c2ccccc2c1=O)c1ccccc1C	-	-62	.	.	.	.
COc1ccc(OC)c(NC(=O)CS(=O)(=O)c2cn(CC(=O)N3CCOCC3)c3ccccc23)c1	?	-	?	-	-	?
COc1ccc(NC(=O)CSC2CC(=O)N(c3ccc4c(c3)OCCO4)C2=O)cc1 (stereo not given)	45µM	-	.	-	-	-
OC[C@H]1O[C@H](OC[C@H]2OC(O)[C@H](O)[C@@H](O)[C@@H]2O)[C@H](O)[C@@H](O)[C@@H]1O (stereo not given in full)	-	-	-	-	.	-
CC1(C)CC(N2CCN(Cc3ccccc3)CC2)=CC(=[N+]2CCCCC2)C1	-	+	0.522µM	?	-	0.828µM
OC(CN1C2=NCCCN2c2ccccc21)c1ccc2c(c1)OCO2 (stereo not given)	-	-	-	-	-	?
O=C1C(Cc2ccc(Br)cc2)SC(=Nc2ccccc2)N1c1ccccc1 (stereo not given)	-	-	?	?	-	13µM
Cc1ccc(C)c(NC(=O)CN(C)C(=O)c2nn(C)c(=O)c3ccccc23)c1	-	-	-	-	-	-
COc1ccccc1/C=C/C=N/NC(=O)c1cc(-c2ccco2)[nH]n1	7.1µM	-	-	?	-	?
COc1ccc(CCNC(=O)CN2C(=O)c3cccc4cccc(c34)C2=O)cc1OC	.	-	10µM	-	-	-
O=C(CCCCC(=O)NN=Cc1ccc(Cl)cc1)NN=Cc1ccc(Cl)cc1	.	-	.	?	.	.
CN(C)C(CNc1ncnc2sc3c(c12)CCCCC3)c1ccco1 (stereo not given)	?	-68	?	?	-	-
O=c1cc(CO)occ1O	.	.	-	.	.	-
COCCNC(=O)CN1CCC(NC(=O)Nc2ccc(C(F)(F)F)cc2)CC1	-	-	-	11µM!	-	-
COc1ccc(CC(=O)Nc2c(C(=O)Nc3ccc(F)cc3)oc3ccccc23)cc1OC	-	-	.	.	.	.
O=C(NCc1cccnc1)c1cccc(F)c1	-	-	.	-	-	-
C=C(CCC(=O)c1ccccc1)C(=O)c1ccccc1	45µM	-81	-	?	-	-
Cc1nn(C(=O)c2nn(C)cc2[N+](=O)[O-])c(C)c1Br	-	-	-	-	-	-
Oc1ccccc1-c1cc(-c2ccco2)[nH]n1	?	-	-	?	-	.
CCOC(=O)C(NC(=O)CC)(Nc1ccccc1)C(F)(F)F (stereo not given)	-	-	-	-	-	-
O=C1N/C(=N/N=C/c2ccco2)SC1Cc1ccccc1 (stereo not given)	-	-	-	-	-	?
COc1ccc(CN2CCN(C(=O)CC(C)C)CC2)c2ccccc12	-	-	.	-	-	-
CCN(CC)C(=O)C(=O)c1cn(CC(=O)NCC2CCCO2)c2ccccc12 (stereo not given)	-	-	-	-	-	-

From PubChem
